Assay results taken from PubChem BioAssay AID1159580 (chemical genetic matrix, 2015).
About 2,000 (36%) of roughly 5,500 compounds were called active. Roughly 18% stayed inconclusive and do not appear here. No stated cut-off is given here; in the data, active means normalized growth mostly below about 0.91 (no sharp cut-off); inconclusive means no clear call, values can overlap the other calls; inactive means mostly above about 0.92. The list shows a part of the results.

Test: chemical genetic growth profiling, strain panel (AID 1159580);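 further: tested at 20 µM; growth read once vehicle control cultures reached saturation at 30 °C; 1 = growth at the plate median or of vehicle wells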
Details: growth OD
[1] = S. cerevisiae deletion strains, locus YDL101C, strain DUN1, stronger effect = lower value
[2] = S. cerevisiae deletion strains, locus YHR030C, strain SLT2, stronger effect = lower value
[3] = S. cerevisiae deletion strains, locus YJL095W, strain BCK1, stronger effect = lower value
[4] = S. cerevisiae deletion strains, locus YOR061W, strain CKA2, stronger effect = lower value

Measured: normalized growth

NCCC(O)C(=O)NC1CC(N)C(OC2OC(CN)C(O)C(O)C2N)C(OC2OC(CO)C(O)C2O)C1O (configuration not stated)
inactive: S. cerevisiae deletion strains, locus YAL013W, strain DEP1, stronger effect = lower value 1.04 | S. cerevisiae deletion strains, locus YBR021W, strain FUR4, stronger effect = lower value 0.976 | S. cerevisiae deletion strains, locus YBR229C, strain ROT2, stronger effect = lower value 1 | S. cerevisiae deletion strains, locus YCL029C, strain bik1, stronger effect = lower value 0.994 | S. cerevisiae deletion strains, locus YDL035C, strain GPR1, stronger effect = lower value 0.993 | S. cerevisiae deletion strains, locus YDL074C, strain BRE1, stronger effect = lower value 1.03 | [1] 1 | S. cerevisiae deletion strains, locus YDL134C, strain PPH21, stronger effect = lower value 0.999 | S. cerevisiae deletion strains, locus YDL185W, strain tfp1, stronger effect = lower value 0.979 | S. cerevisiae deletion strains, locus YDL192W, strain arf1, stronger effect = lower value 1 | S. cerevisiae deletion strains, locus YDR101C, strain arx1, stronger effect = lower value 1 | S. cerevisiae deletion strains, locus YDR150W, strain NUM1, stronger effect = lower value 0.999 | S. cerevisiae deletion strains, locus YDR162C, strain NBP2, stronger effect = lower value 1.01 | S. cerevisiae deletion strains, locus YDR318W, strain mcm21, stronger effect = lower value 0.992 | S. cerevisiae deletion strains, locus YDR388W, stronger effect = lower value 0.998 | S. cerevisiae deletion strains, locus YDR502C, strain sam2, stronger effect = lower value 1 | S. cerevisiae deletion strains, locus YEL061C, strain CIN8, stronger effect = lower value 1 | S. cerevisiae deletion strains, locus YER110C, stronger effect = lower value 0.988 | S. cerevisiae deletion strains, locus YER155C, strain BEM2, stronger effect = lower value 0.993 | S. cerevisiae deletion strains, locus YER167W, strain BCK2, stronger effect = lower value 0.978 | S. cerevisiae deletion strains, locus YGL078C, strain dbp3, stronger effect = lower value 0.999 | S. cerevisiae deletion strains, locus YGL086W, strain mad1, stronger effect = lower value 0.989 | S. cerevisiae deletion strains, locus YGL248W, strain PDE1, stronger effect = lower value 0.994 | S. cerevisiae deletion strains, locus YGR078C, strain PAC10, stronger effect = lower value 1.01 | S. cerevisiae deletion strains, locus YGR135W, strain pre9, stronger effect = lower value 1.02 | S. cerevisiae deletion strains, locus YGR229C, strain SMI1, stronger effect = lower value 1.02 | S. cerevisiae deletion strains, locus YGR252W, strain gcn5, stronger effect = lower value 0.994 | [2] 0.983 | S. cerevisiae deletion strains, locus YHR079C, strain IRE1 (second series), stronger effect = lower value 0.99 | S. cerevisiae deletion strains, locus YHR094C, strain hxt1, stronger effect = lower value 0.989 | S. cerevisiae deletion strains, locus YHR129C, strain ARP1, stronger effect = lower value 0.992 | S. cerevisiae deletion strains, locus YHR200W, strain rpn10, stronger effect = lower value 0.994 | S. cerevisiae deletion strains, locus YIL066C, strain RNR3, stronger effect = lower value 0.999 | S. cerevisiae deletion strains, locus YIL073C, strain SPO22, stronger effect = lower value 0.9 | S. cerevisiae deletion strains, locus YIL125W, strain kgd1, stronger effect = lower value 0.995 | S. cerevisiae deletion strains, locus YIR030C, strain dcg1, stronger effect = lower value 0.993 | [3] 1.06 | S. cerevisiae deletion strains, locus YJL134W, strain LCB3, stronger effect = lower value 0.989 | S. cerevisiae deletion strains, locus YJL168C, strain set2, stronger effect = lower value 0.991 | S. cerevisiae deletion strains, locus YJL187C, strain SWE1 (second series), stronger effect = lower value 0.994 | S. cerevisiae deletion strains, locus YJR043C, strain POL32, stronger effect = lower value 1.04 | S. cerevisiae deletion strains, locus YJR075W, strain HOC1, stronger effect = lower value 1.02 | S. cerevisiae deletion strains, locus YKL009W, strain mrt4, stronger effect = lower value 0.978 | S. cerevisiae deletion strains, locus YKL068W, stronger effect = lower value 0.987 | S. cerevisiae deletion strains, locus YKL085W, strain MDH1 (second series), stronger effect = lower value 0.972 | S. cerevisiae deletion strains, locus YKL085W, strain MDH1, stronger effect = lower value 0.972 | S. cerevisiae deletion strains, locus YKL190W, strain CNB1, stronger effect = lower value 0.99 | S. cerevisiae deletion strains, locus YKR001C, strain vps1, stronger effect = lower value 1 | S. cerevisiae deletion strains, locus YLR039C, strain RIC1, stronger effect = lower value 1.02 | S. cerevisiae deletion strains, locus YLR058C, strain SHM2, stronger effect = lower value 0.986 | S. cerevisiae deletion strains, locus YLR102C, strain apc9, stronger effect = lower value 0.989 | S. cerevisiae deletion strains, locus YLR262C, strain YPT6, stronger effect = lower value 0.985 | S. cerevisiae deletion strains, locus YLR268W, strain sec22, stronger effect = lower value 1.02 | S. cerevisiae deletion strains, locus YLR330W, strain CHS5, stronger effect = lower value 0.981 | S. cerevisiae deletion strains, locus YLR342W, strain FKS1 (second series), stronger effect = lower value 0.968 | S. cerevisiae deletion strains, locus YLR371W, strain rom2, stronger effect = lower value 0.978 | S. cerevisiae deletion strains, locus YLR418C, strain cdc73, stronger effect = lower value 1.02 | S. cerevisiae deletion strains, locus YML016C, strain PPZ1, stronger effect = lower value 0.991 | S. cerevisiae deletion strains, locus YML032C, strain rad52, stronger effect = lower value 0.998 | S. cerevisiae deletion strains, locus YML124C, strain tub3, stronger effect = lower value 1 | S. cerevisiae deletion strains, locus YMR078C, strain ctf18, stronger effect = lower value 0.997 | S. cerevisiae deletion strains, locus YMR223W, strain ubp8, stronger effect = lower value 0.995 | S. cerevisiae deletion strains, locus YMR263W, strain SAP30, stronger effect = lower value 1.01 | S. cerevisiae deletion strains, locus YMR307W, strain GAS1, stronger effect = lower value 0.99 | S. cerevisiae deletion strains, locus YNL067W, strain RPL9B, stronger effect = lower value 1.03 | S. cerevisiae deletion strains, locus YNL128W, strain TEP1, stronger effect = lower value 1.02 | S. cerevisiae deletion strains, locus YNL153C, strain GIM3, stronger effect = lower value 1.01 | S. cerevisiae deletion strains, locus YNL233W, strain BNI4, stronger effect = lower value 1 | S. cerevisiae deletion strains, locus YNL250W, strain rad50, stronger effect = lower value 0.991 | S. cerevisiae deletion strains, locus YNL271C, strain bni1, stronger effect = lower value 0.983 | S. cerevisiae deletion strains, locus YNL298W, strain CLA4, stronger effect = lower value 1.01 | S. cerevisiae deletion strains, locus YNL307C, strain MCK1, stronger effect = lower value 0.997 | S. cerevisiae deletion strains, locus YNL322C, strain KRE1, stronger effect = lower value 0.997 | S. cerevisiae deletion strains, locus YNR052C, strain pop2, stronger effect = lower value 0.994 | S. cerevisiae deletion strains, locus YOL006C, strain TOP1, stronger effect = lower value 1.05 | S. cerevisiae deletion strains, locus YOL012C, strain htz1 0.88 | S. cerevisiae deletion strains, locus YOL147C, strain pex11, stronger effect = lower value 0.994 | [4] 0.999 | S. cerevisiae deletion strains, locus YOR069W, strain VPS5, stronger effect = lower value 1.01 | S. cerevisiae deletion strains, locus YOR136W, strain idh2, stronger effect = lower value 0.993 | S. cerevisiae deletion strains, locus YOR144C, strain elg1, stronger effect = lower value 0.995 | S. cerevisiae deletion strains, locus YOR184W, strain ser1, stronger effect = lower value 0.982 | S. cerevisiae deletion strains, locus YOR316C, strain cot1, stronger effect = lower value 0.987 | S. cerevisiae deletion strains, locus YPL055C, strain LGE1, stronger effect = lower value 1.04 | S. cerevisiae deletion strains, locus YPL241C, strain CIN2, stronger effect = lower value 1.01 | S. cerevisiae deletion strains, locus YPR119W, strain clb2, stronger effect = lower value 0.993 | S. cerevisiae deletion strains, locus YPR141C, strain kar3, stronger effect = lower value 0.992 | S. cerevisiae deletion strains, locus YPR163C, strain tif3, stronger effect = lower value 1 | S. cerevisiae deletion strains, locus YPR167C, strain met16, stronger effect = lower value 0.994 | S. cerevisiae deletion strains, strain wtn01, stronger effect = lower value 0.993 | S. cerevisiae strains, strain wild type, stronger effect = lower value 0.992

CCCN(CCC)C(=S)NC(=O)c1cccc([N+](=O)[O-])c1
inactive: S. cerevisiae deletion strains, locus YAR019C, strain CDC15, stronger effect = lower value 0.973 | S. cerevisiae deletion strains, locus YBL105C, strain PKC1, stronger effect = lower value 0.956 | S. cerevisiae deletion strains, locus YBR135W, strain CKS1, stronger effect = lower value 0.977 | S. cerevisiae deletion strains, locus YBR136W, strain MEC1, stronger effect = lower value 0.966 | S. cerevisiae deletion strains, locus YBR160W, strain CDC28, stronger effect = lower value 0.965 | S. cerevisiae deletion strains, locus YDL017W, strain CDC7, stronger effect = lower value 0.969 | S. cerevisiae deletion strains, locus YDL028C, strain MPS1, stronger effect = lower value 0.976 | [1] 0.968 | S. cerevisiae deletion strains, locus YDL108W, strain KIN28, stronger effect = lower value 0.965 | S. cerevisiae deletion strains, locus YDL132W, strain cdc53, stronger effect = lower value 0.973 | S. cerevisiae deletion strains, locus YDL214C, strain PRR2, stronger effect = lower value 0.967 | S. cerevisiae deletion strains, locus YDR052C, strain DBF4, stronger effect = lower value 0.978 | S. cerevisiae deletion strains, locus YDR054C, strain cdc34, stronger effect = lower value 0.96 | S. cerevisiae deletion strains, locus YDR226W, strain ADK1, stronger effect = lower value 0.968 | S. cerevisiae deletion strains, locus YDR477W, strain SNF1, stronger effect = lower value 0.958 | S. cerevisiae deletion strains, locus YER123W, strain YCK3, stronger effect = lower value 0.907 | S. cerevisiae deletion strains, locus YER133W, strain GLC7, stronger effect = lower value 0.965 | S. cerevisiae deletion strains, locus YFL009W, strain cdc4, stronger effect = lower value 0.961 | S. cerevisiae deletion strains, locus YFL029C, strain CAK1, stronger effect = lower value 0.962 | S. cerevisiae deletion strains, locus YFR003C, strain YPI1, stronger effect = lower value 0.977 | S. cerevisiae deletion strains, locus YFR019W, strain FAB1, stronger effect = lower value 0.958 | S. cerevisiae deletion strains, locus YFR028C, strain CDC14, stronger effect = lower value 0.963 | S. cerevisiae deletion strains, locus YGR040W, strain KSS1, stronger effect = lower value 0.924 | S. cerevisiae deletion strains, locus YGR052W, strain FMP48, stronger effect = lower value 1.02 | S. cerevisiae deletion strains, locus YGR092W, strain DBF2, stronger effect = lower value 0.915 | [2] 0.94 | S. cerevisiae deletion strains, locus YHR079C, strain IRE1, stronger effect = lower value 0.978 | S. cerevisiae deletion strains, locus YHR082C, strain KSP1, stronger effect = lower value 1.02 | S. cerevisiae deletion strains, locus YHR205W, strain SCH9, stronger effect = lower value 0.976 | S. cerevisiae deletion strains, locus YIL147C, strain SLN1, stronger effect = lower value 0.97 | [3] 0.982 | S. cerevisiae deletion strains, locus YJL128C, strain PBS2, stronger effect = lower value 0.952 | S. cerevisiae deletion strains, locus YJL157C, strain FAR1, stronger effect = lower value 0.928 | S. cerevisiae deletion strains, locus YJR016C, strain ILV3, stronger effect = lower value 0.968 | S. cerevisiae deletion strains, locus YJR066W, strain TOR1 (second series), stronger effect = lower value 0.898 | S. cerevisiae deletion strains, locus YJR066W, strain TOR1, stronger effect = lower value 0.992 | S. cerevisiae deletion strains, locus YKL048C, strain ELM1, stronger effect = lower value 0.954 | S. cerevisiae deletion strains, locus YKL067W, strain YNK1, stronger effect = lower value 0.96 | S. cerevisiae deletion strains, locus YKL101W, strain HSL1, stronger effect = lower value 0.958 | S. cerevisiae deletion strains, locus YKL193C, strain SDS22, stronger effect = lower value 0.968 | S. cerevisiae deletion strains, locus YKL203C, strain TOR2, stronger effect = lower value 0.995 | S. cerevisiae deletion strains, locus YLR113W, strain HOG1, stronger effect = lower value 0.932 | S. cerevisiae deletion strains, locus YLR133W, strain CKI1, stronger effect = lower value 0.946 | S. cerevisiae deletion strains, locus YLR403W, strain SFP1, stronger effect = lower value 0.907 | S. cerevisiae deletion strains, locus YML070W, strain DAK1, stronger effect = lower value 0.942 | S. cerevisiae deletion strains, locus YMR001C, strain CDC5, stronger effect = lower value 0.973 | S. cerevisiae deletion strains, locus YMR205C, strain PFK2 (second series), stronger effect = lower value 0.956 | S. cerevisiae deletion strains, locus YMR277W, strain FCP1, stronger effect = lower value 0.973 | S. cerevisiae deletion strains, locus YNL006W, strain LST8, stronger effect = lower value 0.977 | S. cerevisiae deletion strains, locus YNL020C, strain ARK1, stronger effect = lower value 0.946 | S. cerevisiae deletion strains, locus YNL161W, strain CBK1, stronger effect = lower value 0.959 | S. cerevisiae deletion strains, locus YNL183C, strain NPR1, stronger effect = lower value 0.977 | S. cerevisiae deletion strains, locus YNL207W, strain RIO2, stronger effect = lower value 0.971 | S. cerevisiae deletion strains, locus YNL222W, strain SSU72, stronger effect = lower value 0.965 | S. cerevisiae deletion strains, locus YNL307C, strain MCK1 (second series), stronger effect = lower value 0.94 | S. cerevisiae deletion strains, locus YOL078W, strain AVO1, stronger effect = lower value 0.965 | S. cerevisiae deletion strains, locus YOL136C, strain PFK27, stronger effect = lower value 0.929 | [4] 0.943 | S. cerevisiae deletion strains, locus YOR119C, strain RIO1, stronger effect = lower value 0.996 | S. cerevisiae deletion strains, locus YOR231W, strain MKK1, stronger effect = lower value 0.939 | S. cerevisiae deletion strains, locus YOR329C, strain SCD5, stronger effect = lower value 0.963 | S. cerevisiae deletion strains, locus YPL031C, strain PHO85, stronger effect = lower value 0.955 | S. cerevisiae deletion strains, locus YPL153C, strain RAD53, stronger effect = lower value 0.925 | S. cerevisiae deletion strains, locus YPL204W, strain HRR25, stronger effect = lower value 0.915 | S. cerevisiae deletion strains, locus YPL209C, strain IPL1, stronger effect = lower value 0.961 | S. cerevisiae deletion strains, locus YPL256C, strain CLN2, stronger effect = lower value 0.941 | S. cerevisiae deletion strains, locus YPR025C, strain CCL1, stronger effect = lower value 0.973 | S. cerevisiae deletion strains, locus YPR106W, strain ISR1, stronger effect = lower value 0.961 | S. cerevisiae deletion strains, locus YPR111W, strain DBF20, stronger effect = lower value 0.964 | S. cerevisiae deletion strains, strain NNK1, stronger effect = lower value 0.974 | S. cerevisiae deletion strains, strain TSCII, stronger effect = lower value 0.962
